Laboratory results: PubChem BioAssay AID1030 (National Center for Advancing Translational Sciences (NCATS), 2008)
Where “and” joins values, the source holds several entries; their conditions need not be identical. Equal values may be shown once. Among all 220,000 compounds or so, about 16,000 (7.3%) were called active. Not shown: some 25% with an inconclusive outcome. The call rests on the fitted dose curve; in most records, active means well fitted inhibition curve with a large enough effect (not every such curve was filed as active); inconclusive means small, poorly fitted or top-dose-only effect, or another doubt; inactive means no such curve, though single readings can be large or run the other way. The sample as a whole holds a higher share of actives than the screen did.

molecular target: Aldehyde dehydrogenase 1A1 (Homo sapiens) (UniProt P00352); test: qHTS Assay for Inhibitors of Aldehyde Dehydrogenase 1 (ALDH1A1); settings: Purified ALDH1A1, NADH fluorescence, propionaldehyde substrate; series mostly up to 75.3 µM; activity, negative = inhibition: at the top concentration;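 on activity, negative = inhibition: plate controls were no enzyme wells and a reference inhibitor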
Potency means the concentration at half of the fitted maximal effect.

Aldehyde dehydrogenase 1A1 (Homo sapiens), sequence (P00352 whole entry, looked up): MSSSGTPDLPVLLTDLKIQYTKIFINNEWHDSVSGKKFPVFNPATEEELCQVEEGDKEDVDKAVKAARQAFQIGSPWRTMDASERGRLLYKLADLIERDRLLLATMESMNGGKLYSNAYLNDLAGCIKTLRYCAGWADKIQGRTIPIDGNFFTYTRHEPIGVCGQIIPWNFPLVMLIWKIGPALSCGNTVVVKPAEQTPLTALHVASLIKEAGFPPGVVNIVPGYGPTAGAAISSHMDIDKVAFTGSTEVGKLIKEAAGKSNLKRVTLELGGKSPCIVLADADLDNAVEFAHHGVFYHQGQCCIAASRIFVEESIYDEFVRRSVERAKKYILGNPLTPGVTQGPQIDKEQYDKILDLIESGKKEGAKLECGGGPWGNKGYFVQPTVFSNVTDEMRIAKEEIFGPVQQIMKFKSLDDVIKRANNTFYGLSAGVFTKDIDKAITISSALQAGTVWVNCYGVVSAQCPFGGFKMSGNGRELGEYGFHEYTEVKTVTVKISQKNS

Structure (SMILES) | activity, negative = inhibition | Potency
COc1ccc(OCc2ccc(-c3nc4ccccc4c(=O)n3N)o2)cc1 | -6.34% (inactive) | 
O=C(c1ccc(F)cc1)C1CCN(Cc2cn[nH]c2-c2ccccc2)CC1 | -3.53% (inactive) | 
CCNC(=O)CC1C(=O)N(c2ccc(F)cc2)C(=O)N1Cc1cccs1 (stereo not given) | -3.81% (inactive) | 
Cn1cnc([N+](=O)[O-])c1Sc1ccccc1 |  | 11.2 µM (active)
Cc1ccc(Cl)cc1-c1ccc(/C=N/n2cnnc2)o1 | 2.14% (inactive) | 
CN1CCN(C(=O)CCc2nc(-c3ccc(Cl)cc3)no2)CC1 | 11.6% (inactive) | 
CCC(=O)Nc1ccc(C(=O)N2CCN(C(=O)c3ccco3)CC2)cc1 | -11.7% (inactive) | 
N#Cc1ccc(CSc2nnc3ccccn23)cc1 | 11.3% (inactive) | 
C/C=N/NC(=O)CCCC(=O)N/N=C/C | -8.73% (inactive) | 
O=C(Nc1ccc(S(=O)(=O)N2CCc3ccccc3C2)cc1)c1ccccc1 | 15.8% (inactive) | 
CCc1cccc2c(=O)c(C(=O)NCCCOC)c[nH]c12 |  | 2 µM (active)
CCCCCCCCCCCCN1C(=O)CSC1c1cccnc1 (stereo not given) | -14.6% (inactive) | 
Cc1ccn(C(CC(=O)c2ccc(Br)cc2)C(=O)O)n1 (stereo not given) | 0.837% (inactive) | 
CCOc1ccc(S(=O)(=O)Nc2ccc(S(=O)(=O)Nc3cc(OC)ccc3OC)cc2)cc1 |  | 10 µM (active)
O=C(c1cccnc1)N(c1cc2sc(=O)oc2c2ccccc12)S(=O)(=O)c1ccccc1 |  | 10 µM (active)
COC(=O)c1sc(C(F)(F)F)c(-c2ccccc2)c1S(=O)(=O)N(C)C | 1.08% (inactive) | 
CS(=O)(=O)N1CCC(C(=O)N2CCN(c3ccccc3)CC2)CC1 | -3.06% (inactive) | 
COc1ccc(NC(=S)NCCN2CCC(C)CC2)cc1 | 0.486% (inactive) | 
CN(C)c1cc[n+](Cc2ccccc2)cc1 | 20.6% (inactive) | 
COc1ccccc1NC(=O)CSc1nnc(C)n1CC1CCCO1 (stereo not given) | -9.88% (inactive) | 
O=C(c1cccc(S(=O)(=O)N2CCCC2)c1)N(Cc1ccco1)C1CCS(=O)(=O)C1 (stereo not given) | -11% (inactive) | 
COc1cc2[nH]c(=S)n(Cc3ccc(F)cc3)c(=O)c2cc1OC | 6.91% (inactive) | 
CC1=C(C)C(=O)OC(C(C)C2CCC3C4CC=C5CC(OC6OC(COC7OC(CO)C(O)C(O)C7O)C(O)C(O)C6O)CC(O)C5(C)C4CCC23C)C1 (stereo not given) | -0.525% (inactive) | 
CC1(C)C(=O)Nc2ccccc2N1C(=O)COC(=O)Cn1cnc2ccccc2c1=O | -2.55% (inactive) | 
CCOc1ccc(NC(=O)c2cc(C)nc3ccccc23)cc1 | 0.296% (inactive) | 
Cc1[nH][nH]c(=O)c1N=Nc1ccccc1 | 8.64% (inactive) | 
CCSc1ccccc1C(=O)Nc1ccc2c(c1)OCO2 | -6.99% (inactive) | 

Structure (SMILES) | activity, negative = inhibition | Potency
Cn1c2c(c(=O)n(C)c1=O)C1c3ccccc3OCC1C(C)(C)O2 (stereo not given) |  | 28.2 µM (active)
O=C(/C=C/c1ccc2c(c1)OCCO2)c1ccc(O)cc1 | 4.61% (inactive) | 
COc1cccc(CC2(CO)CCN(Cc3cnc(-c4cccc(C)c4)nc3)CC2)c1 | -0.151% (inactive) | 
O=C(CSc1nnc2scc(-c3ccc(F)cc3)n12)NCc1ccco1 | -5.13% (inactive) | 
O=[N+]([O-])c1ccc(N2CCN(c3ccc(O)cc3)CC2)c(Cl)c1 |  | 7.94 µM (active)
Cn1c(CC(=O)Nc2ccccc2)nnc1SCC(=O)c1ccccc1 |  | 7.08 µM (active)
CCCC[C@@H]1C[C@H]1C(NC(=O)c1ccco1)c1ccc(C(=O)OC)cc1 (stereo not given in full) |  | 22.4 µM (active)
CCNC(=O)CN(c1ccc(C)cc1)S(=O)(=O)c1ccc(SC)cc1 |  | 11.2 µM (active)
CCC(C(=O)Nc1ccc2c(c1)OCCO2)c1ccccc1 (stereo not given) | -4.94% (inactive) | 
N#CC1=C(SCc2ccccc2)NC(=O)C(C#N)C12CCCC2 (stereo not given) |  | 3.98 µM (active)
O=C(CSc1c2c(nc3ccc(Cl)cc13)CCCC2)NCc1ccco1 | -7.39% (inactive) | 
OCC1(CCOc2ccccc2)CCN(Cc2cn[nH]c2-c2ccccc2)CC1 | 2.48% (inactive) | 
Cc1ccc(N2C(=O)CC(Sc3ncn[nH]3)C2=O)cc1 (stereo not given) |  | 11.2 µM (active)
COc1ccc2c(c1)O[C@@H](c1ccc3c(c1)OCO3)[C@H](OC(=O)NCc1ccco1)C2=O | -7.76% (inactive) | 
Cc1oc2cc([N+](=O)[O-])c(O)c([N+](=O)[O-])c2c1C(=O)c1ccc(Br)cc1 | -15.7% (inactive) | 
Cc1cc(CNC(=O)c2cccc([N+](=O)[O-])c2)c2ccccc2n1 | 1.21% (inactive) | 
CC1CCCN(C(=O)Cn2c(=O)oc3ccccc32)C1 (stereo not given) | 0.199% (inactive) | 
Cc1cccc(NC(=S)NC23CN4CN(CN(C4)C2)C3)c1 | 4.51% (inactive) | 
O=C(O)c1ccc(NC(=O)c2cn(-c3ccccc3)nc2-c2ccc(Cl)cc2)cc1 | 1.24% (inactive) | 
Cc1ccc(CNC(=O)CCCNC(=O)c2ccc(Cl)cc2)n1C |  | 28.2 µM (active)
COc1ccc(-c2nn3c(-c4ccccc4)nnc3s2)cc1OC |  | 25.1 µM (active)
COc1cc(OC)cc(C(=O)NCCSCc2ccco2)c1 | 5.75% (inactive) | 
CCOC(=O)c1ccc(NC(=O)CSc2ncccn2)cc1 | -10.2% (inactive) | 
CCOc1ccc(-n2c(O)c(/C=N/Nc3nc(C)cc(C)n3)c3ccccc3c2=O)cc1 |  | 5.01 µM (active)
COc1ccc(OC)c(NC(=O)CN(Cc2ccc(Cl)cc2)S(C)(=O)=O)c1 | -11.2% (inactive) | 
CCOC(=O)c1cc2c(=O)[nH]c(C(Cl)(Cl)Cl)nc2o1 | 9.51% (inactive) | 
CCOC(=O)c1c(NC(=O)C2CC=CCC2C(=O)O)sc(C)c1CC (stereo not given) | -0.959% (inactive) | 

Structure (SMILES) | activity, negative = inhibition | Potency
Cc1ccnc(NS(=O)(=O)c2ccc(NC(=O)c3ccc(S(=O)(=O)N4CCOCC4)cc3)cc2)n1 | -5.25% (inactive) | 
CC(C)Cc1nc(Cl)c(C#N)c2c1CCC2 | -9.07% (inactive) | 
CSc1nc(-c2ccco2)nn1C(=O)CCc1ccccc1 | 8.56% (inactive) | 
CCCCN(C(=O)COc1ccc(NC(C)=O)cc1)C1CCS(=O)(=O)C1 (stereo not given) | 1.35% (inactive) | 
O=C(NCCSc1ccccc1)c1ccco1 | -13% (inactive) | 
CCOc1ccc(Br)cc1S(=O)(=O)Nc1cccc(S(=O)(=O)N(CC)CC)c1 |  | 11.2 µM (active)
C=Cn1c(C(=O)O)ccc1-c1ccc(OC)cc1 | -0.558% (inactive) | 
Cc1sc2c(c1C)c(=O)n(-c1ccccc1)c(=O)n2CC(=O)NCC1CCCO1 (stereo not given) | -1.33% (inactive) | 
CC(C)(C)NC(=O)NC(=O)COC(=O)Cc1c(F)cccc1Cl | 0.773% (inactive) | 
CCC(C)(C)NC(=O)C(c1ccccn1)N(C(=O)c1csnn1)c1ccccc1 (stereo not given) | 0.639% (inactive) | 
O=C(CCN1CCN(C/C=C/c2ccccc2)CC1)Nc1cccc(F)c1 | 9.75% (inactive) | 
Cn1nnnc1-c1cc(Cl)cc(Cl)c1 | 8.19% (inactive) | 
O=C(CCN1C(=O)COc2ccccc21)NCCCN1CCN(c2ccc(F)cc2)CC1 | 8.59% (inactive) | 
CC(C)n1c(=O)[nH]c2cc(C(=O)Nc3ccccc3)ccc21 | 6.98% (inactive) | 
O=[N+]([O-])c1ccccc1N/N=C1\CCc2ccccc21 | 3.37% (inactive) | 
Cn1c(SCC(=O)NC2CCCCC2)nnc1-c1ccc(N)cc1 | 4.84% (inactive) | 
COc1cccc2c1OCC1COc3c(c(=O)n(C)c(=O)n3C)C21 (stereo not given) | 8.66% (inactive) | 
S=C(NCc1cccnc1)Nc1ccc(Cl)cc1Cl | -4.79% (inactive) | 
O=[N+]([O-])c1cc(Cl)cc(/C=N/NC(=S)Nc2cc(S(=O)(=O)N3CCOCC3)ccc2Cl)c1O |  | 0.178 µM (active)
Cc1ccc(C(C)(C)C)c(OCCCCN2CCCC2)c1 | -7.93% (inactive) | 
Cc1ccnc(NC(=O)c2ccoc2C)c1 | 7.63% (inactive) | 
O=C(CC1SCCNC1=O)Nc1ccc(Cl)cc1 (stereo not given) | 9.61% (inactive) | 
CS(=O)(=O)N(CC(=O)N1CCCC1)Cc1ccccc1 | 5.09% (inactive) | 
Cc1c(NS(=O)(=O)c2ccc(NC3CCCC3)c([N+](=O)[O-])c2)c(=O)n(-c2ccccc2)n1C | 8.67% (inactive) | 
CCOC(=O)C1=C(C)Nc2nc3ccccc3n2C1c1cccs1 (stereo not given) | 2.54% (inactive) | 
CC(Sc1nc2cc(Cl)ccc2s1)C(=O)Nc1ccc2c(c1)OCO2 (stereo not given) | -1.3% (inactive) | 
Cc1cccc(COc2ccccc2/C=N/Nc2ccc([N+](=O)[O-])cc2)c1 | -2.85% (inactive) | 

Structure (SMILES) | activity, negative = inhibition | Potency
Cn1nc(C(C)(C)C)c(NC(=O)c2sccc2Cl)c1C(C)(C)C | 9.72% (inactive) | 
O=C(O)c1ccccc1-c1ccccc1C(=O)Nc1nccs1 | -6.84% (inactive) | 
O=C(Nc1cc(Cl)cc(Cl)c1)C(NCCCO)c1ccccc1 (stereo not given) |  | 1.26 µM (active)
OC(c1nnc(-c2ccccc2)o1)c1cccs1 (stereo not given) | 10.2% (inactive) | 
O=C(c1cccc(C(=O)N2CCN(c3ccc(F)cc3)CC2)c1)N1CCN(c2ccc(F)cc2)CC1 | 2.51% (inactive) | 
Cc1c(C(=O)N/N=C/c2ccccc2)[nH]c2c([N+](=O)[O-])cccc12 | 8.46% (inactive) | 
COC(=O)Nc1sc2nc(C)cc(C)c2c1-n1cccc1 | 2.42% (inactive) | 
Cc1ccc(S(=O)(=O)N(CC(=O)NCCSC2CCCCC2)c2ccccc2F)cc1 | -12.3% (inactive) | 
COCCNC(=S)N1CCC(NC(=O)C23CC4CC(CC(C4)C2)C3)CC1 | 3.85% (inactive) | 
NC(=O)COC(=O)c1sc2cc(F)ccc2c1Cl | 4.45% (inactive) | 
Cc1nn(C)c(C)c1S(=O)(=O)N1CCC(CO)(Cc2ccc(Cl)cc2)CC1 | 7.34% (inactive) | 
COc1ccc(-c2[nH]nc3c2C(c2ccncc2)C(C#N)=C(N)O3)cc1 (stereo not given) | -6.31% (inactive) | 
Cc1ccc2nsnc2c1S(=O)(=O)N1CCCC1C(=O)O (stereo not given) | -3.73% (inactive) | 
N#CCC(=O)NC(=O)NCC1CC1 |  | 3.98 µM (active) and 1.26 µM (active)
Cc1ccc(-c2csc(NNC(=O)c3ccccc3)n2)cc1 | -4.96% (inactive) | 
COc1cc(C(=O)OCc2ccc([N+](=O)[O-])cc2)cc(OC)c1OC | 7.71% (inactive) | 
O=C(COc1ccc2c(C(F)(F)F)cc(=O)oc2c1)Nc1ccc2c(c1)OCCO2 | -0.303% (inactive) | 
Cc1cc(=O)oc(C)c1C(=O)NCCN(C)Cc1ccccc1 | -12% (inactive) | 
CCOC(=O)c1c(-c2ccccc2)csc1NC(=S)NC(=O)c1ccccc1 | -3.67% (inactive) | 
Oc1cc2c(cc1O)CN(C(=S)NCCc1ccc(Cl)cc1)CCC2 |  | 15.8 µM (active) and 20 µM (active)
CCOC(=O)C1C/C(=C\C(C)=O)c2cccc(C(F)(F)F)c2O1 (stereo not given) | -5.96% (inactive) | 
Cc1cc(-c2ccc(/C=N/n3cnnc3)o2)c([N+](=O)[O-])cc1C |  | 10 µM (active)
CC1(C)Cc2cccc(OCC(N)=O)c2O1 | 14.2% (inactive) | 
CCOc1ccccc1C(=O)NCc1ccco1 | -3.27% (inactive) | 
